# A selection: hits, their analogues and other compounds. The true share with any hit is near 0.5%.
# MLL CXXC-DNA inh – MLL CXXC-DNA interaction inhibition; Q03164; MLL-CXXC / FITC-HOXA9 DNA fluorescence polarization; Potency, µM (highest dose often 115 µM), inactives show top-dose activity change, negative = inhibition, usual class: inhibitors; hit rate 0.037% among 290,000; AID 2662; active means well fitted inhibition curve with a large enough effect in the polarisation, with a control signal flat, not every such curve was filed as active; inconclusive means small, poorly fitted or top-dose-only effect, or effect the other way, or a change in a side signal; inactive means no such curve, though single readings can be large or run the other way; the % refers to the polarisation; further: potency means the concentration at half of the fitted maximal effect
#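 Purified MLL-CXXC (added from a 7 uM solution) was preincubated 5 min at ambient with pinned compounds in 50 mM Tris-HCl pH 7.5, 50 mM NaCl, 1 mM DTT, 0.05% BSA. Fluorescein-labeled HOX-A9 DNA (50 nM solution) followed, 30 min, then polarization read.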
# TR SRC2 fluor cs – alters Texas Red total fluorescence, flagging assay interference. TRb/SRC2 Texas Red total fluorescence interference. Potency, µM (top dose mostly 106 µM), without a hit: at the top dose fluorescence change, negative = quenching. hit rate 0.29% among 280,000; active means well fitted curve in either direction with a large enough effect; inconclusive means small, poorly fitted or top-dose-only effect; further: potency means the concentration at half of the fitted maximal effect; on the % scale 0 is the no-effect control and ±100 the full control effect
#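 Flags fluorescent or light-absorbing compounds by total fluorescence, S + 2P, at 555 nm excitation and 632 nm emission. Mixture: 20 nM Texas Red SRC2 peptide, 0.6 uM human TRb LBD, 1 uM T3, 5% DMSO; compound exposure 5 h at ambient temperature.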
# RGS12 GoLoco inh-1 – blocks human Gai1 binding to RGS12 GoLoco peptide, red readout | Potency, µM (highest dose often 61.6 µM), without a hit: at the highest dose activity, negative = inhibition, usual class: inhibitors | P63096 | hit rate 0.44% among 230,000 | AID 880 | Gai1:RGS12 GoLoco peptide FP, rhodamine, 10 min; active means well fitted inhibition curve with a large enough effect, not every such curve was filed as active; inactive means no such curve, though single readings can be large or run the other way; further: potency means the concentration at half of the fitted maximal effect; on the % scale 0 is the no-effect control and ±100 the full control effect; nearly all actives have a fitted effect of over 30% in size
# Menin-MLL FL inh – menin-MLL binding inhibition, fluorescein peptide | Fluorescence polarization, fluorescein-MLL peptide displacement from menin | FP activity change, % at 61.4 µM | 290,000 tested, under 10 active | AID 1766; active means well fitted curve in the direction sought with a large enough effect in the polarisation, not every such curve was filed as active; inconclusive means small, poorly fitted or top-dose-only effect, or effect the other way, or a change in a side signal; inactive means no such curve, though single readings can be large or run the other way; the % refers to the polarisation; further: % of control where 0% means no effect
# TRb-SRC2 inh – TRbeta-SRC2 interaction inhibition | P10828 | TRbeta-SRC2 peptide binding, fluorescence polarization; receptor liganded with 1 µM T3 | Potency, µM (series often up to 106 µM), for inactives: at the top dose activity change, negative = inhibition, most hits filed as inhibitors | hit rate 0.065% among 280,000 | AID 1469;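 further: potency means the concentration at half of the fitted maximal effect; plate controls were bound peptide for no effect and peptide without receptor for full effect; nearly all actives have a fitted effect of over 50% in size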
#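 Binding of a 20-amino-acid Texas Red SRC2 peptide (20 nM) to TRb ligand-binding domain (0.6 uM) with agonist T3 at 1 uM was followed by fluorescence polarization after a 5 hr room-temperature incubation.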
# Menin-MLL TR inh – displaces Texas Red mutant MLL peptide from human menin; O00255; Menin + Texas Red MLL mutant peptide, fluorescence polarization; Potency, µM (series often up to 61.6 µM), inactives show at the top dose FP activity change, negative = inhibition, actives largely listed as inhibitors; hit rate 0.23% among 270,000; AID 1768; active means well fitted inhibition curve with a large enough effect in the polarisation, with a control signal flat, not every such curve was filed as active; inconclusive means small, poorly fitted or top-dose-only effect, or effect the other way, or a change in a side signal; inactive means no such curve, though single readings can be large or run the other way; the % refers to the polarisation; further: potency means the concentration at half of the fitted maximal effect; % of control where 0% means no effect
# Target sequence (O00255 whole entry, looked up): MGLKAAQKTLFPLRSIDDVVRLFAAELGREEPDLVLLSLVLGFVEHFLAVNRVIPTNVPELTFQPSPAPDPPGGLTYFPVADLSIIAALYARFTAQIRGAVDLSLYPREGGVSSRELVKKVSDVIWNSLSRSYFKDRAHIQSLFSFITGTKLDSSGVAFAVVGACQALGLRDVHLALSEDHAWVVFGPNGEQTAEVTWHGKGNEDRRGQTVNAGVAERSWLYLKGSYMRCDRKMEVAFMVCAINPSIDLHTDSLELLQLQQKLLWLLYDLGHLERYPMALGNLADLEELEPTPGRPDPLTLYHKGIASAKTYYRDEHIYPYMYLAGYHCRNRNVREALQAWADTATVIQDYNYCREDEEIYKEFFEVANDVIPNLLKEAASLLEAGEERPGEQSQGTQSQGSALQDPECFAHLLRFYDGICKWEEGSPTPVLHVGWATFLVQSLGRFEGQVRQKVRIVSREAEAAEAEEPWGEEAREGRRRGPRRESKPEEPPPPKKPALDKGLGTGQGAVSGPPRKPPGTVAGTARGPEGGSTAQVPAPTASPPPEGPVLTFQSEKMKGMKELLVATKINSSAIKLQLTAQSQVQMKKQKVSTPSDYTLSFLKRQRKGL
# RGS12 GoLoco inh-2 – confirmation of human RGS12 GoLoco motif inhibitors | shares compounds with RGS12 GoLoco inh-1 | Gai1/rhodamine-RGS12 GoLoco peptide fluorescence polarization | Potency, µM (highest dose often 57.1 µM), without a hit: at the highest dose activity, negative = inhibition, usual class: inhibitors | hit rate 50% among 110
# * marks the source's active call; other numbers are inactive results; ? = inconclusive; / = no result given; ! = repeats disagree; [ ] = dose if it differs, or a comment. Unless noted, the call rests on the fitted dose curve; in most records, active means well fitted curve in the direction sought with a large enough effect; inconclusive means small, poorly fitted or top-dose-only effect, or another doubt; inactive means no such curve, though single readings can be large; an effect the other way counts as inactive or inconclusive.
SMILES,MLL CXXC-DNA inh,TR SRC2 fluor cs,RGS12 GoLoco inh-1,Menin-MLL FL inh,TRb-SRC2 inh,Menin-MLL TR inh,others
CCOC(=O)C1CCCN(C(=O)Cn2sc3nc(C)cc(C)c3c2=O)C1 (stereo not drawn),-6%,-9%,18µM*,?,-7%,-3%,RGS12 GoLoco inh-2=?
COc1cc(/C=C2/S/C(=N/S(=O)(=O)Cc3ccccc3)NC2=O)c([N+](=O)[O-])cc1OC,-12%,3%,25µM*,2,-7%,/,
CO[C@]12C[C@@H](COC(=O)c3cncc(Br)c3)CN(C)[C@@H]1Cc1cn(C)c3cccc2c13,/,0%,13µM*!,?,-4%,-12%[24.8 µM],
Nc1ccc2nc3c(=O)n(C4CCCCC4)c(=O)[nH]c3nc2c1,?,-1%,25µM*,?,4%,/,RGS12 GoLoco inh-2=11µM*
COc1cc(NS(=O)(=O)c2ccc3[nH]c4c(c3c2)CCCC4)cc(OC)c1OC,/,20µM*[quencher],/,/,-15%,/,
COC(=O)c1ccc(I)cc1S(=O)(=O)NC(=O)Nc1nc(C)nc(OC)n1,/,1%[201 µM],/,/,-2%[201 µM],/,
Cc1ccccc1OCc1nnc(SCC(=O)Nc2ccc3c(c2)oc2ccccc23)n1C,33%,-2%,8%,-2,-21%,15%,RGS12 GoLoco inh-2=11%
CCc1ccc(S(=O)(=O)/N=C2/C=C(Sc3ncn[nH]3)C(=O)c3ccccc32)cc1,-4%,-21%,-26%,-1,20µM*,?,
CCCCn1c(=O)[nH]c2nc3cc(N)ccc3nc2c1=O,?,2%,13µM*,?,6%,?,RGS12 GoLoco inh-2=8.9µM*
CC(=O)Nc1ccc(NC(=O)C(c2ccccc2)N2Cc3ccccc3C2=O)cc1 (stereo not drawn),/,100µM*[quencher],/,/,-17%,/,
CCC1CN(C(=O)N2CCC(C(=O)N3CCN(c4ccccc4F)CC3)CC2)c2ccccc2O1 (stereo not drawn),/,0.014µM*[quencher],/,/,-3%,/,
COc1ccc(OC)c(OC)c1,/,-2%[201 µM],/,/,6%[201 µM],/,
Cc1cc2nc3c(=O)n(CCc4ccccc4)c(=O)[nH]c3nc2cc1N,?,-5%,7.9µM*,?,-9%,/,RGS12 GoLoco inh-2=?
COc1ccc(C2C(C#N)=C(N)Oc3cc4c(cc32)OCO4)cc1 (stereo not drawn),3%,-1%,-7%,2,6%,31%,
CCCCCCCC(=O)Oc1c(Br)cc(C#N)cc1Br,/,2%[201 µM],/,/,4%[201 µM],/,
NCCCCCCCCCCC(=O)O,/,-4%[201 µM],/,/,-3%[201 µM],/,
CCCC(=O)Nc1ccc2c(c1)nc(CN1CCN(C(=O)OCC)CC1)n2C(C)C,/,100µM*[quencher],/,/,-13%,/,
CCOc1ccc2nc3cc(N)ccc3c(N)c2c1,-29%,?,9%,?,-2%,?,
CO[C@@H]1[C@H](OC(=O)/C=C/C=C/C=C/C=C/C(=O)O)CC[C@]2(CO2)[C@H]1[C@@]1(C)O[C@@H]1CC=C(C)C,/,0%[201 µM],/,/,2%[201 µM],/,
Cc1cc(C(F)F)n2nc(C(=O)Nc3ccc(C(C)C)cc3)nc2n1,/,-21%,/,/,-1%,/,
Cn1c(SCC(=O)Nc2ccccc2)nnc1-c1ccc(NC(=O)CCc2ccccc2)cc1,21%,-3%,2%,-3,-10%,?,RGS12 GoLoco inh-2=-6%
CCOC(=O)c1ccc(NC(=O)CSc2nccn2C)cc1,-2%,0%,10%,3,1%,-26%,RGS12 GoLoco inh-2=36%
Cc1nc2ccc(C(=O)O)cc2c2c1CC(C)S2 (stereo not drawn),9%,4%,-33%,15,-4%,20µM*,
NCCNCCN,/,-6%,/,?,-1%,?,
Cc1cc(O)ccc1C1(c2ccc(O)cc2C)OC(=O)c2ccccc21,-5%,1%,-2%,3,-8%,20%,
SMILES,MLL CXXC-DNA inh,TR SRC2 fluor cs,RGS12 GoLoco inh-1,Menin-MLL FL inh,TRb-SRC2 inh,Menin-MLL TR inh,others
COC(=O)CC1Oc2ccc(C)cc2-n2cc(-c3ccc(C)cc3)nc21 (stereo not drawn),/,-3%,/,/,-2%,/,
O=C1CCCC(O)=C1N=Nc1c(Cl)cc(Cl)cc1Cl,1%,45µM*[fluorescent],-14%,0,28µM*,?,
Cc1cc(C)c2c(=O)n(CC(=O)N3CCC(N4CCCCC4)CC3)sc2n1,17%,0%,-50%,-1,0%,2%,
CCCOc1cccc(C(=O)NC(=S)Nc2ccc(N3CCN(C)CC3)cc2)c1,-4%,-1%,13%,0,-8%,-3%,
CCCN1C(=O)C2(c3ccccc31)c1c(oc3cc(C)c(C)cc3c1=O)C(=O)N2CCCOC (stereo not drawn),/,-8%,/,/,5%,/,
CC(=O)Nc1c(C)nn(-c2ccccc2)c1N1CCC(C(=O)NCc2ccc(F)cc2)CC1,/,-1%,/,/,3%,/,
CC[n+]1c(/C=C/C=C/N(C(C)=O)c2ccccc2)sc2ccccc21,?,16%,-177%,?,6%,?,
N#C/C(=C\c1ccc(N2CCOCC2)o1)c1ccccc1,45%,?,7.1µM*,?,-17%,?,
Cc1cccc(-n2c(=O)c3c4c(sc3n3c(C)nnc23)CCCC4)c1,/,2%,/,/,5%,/,
O=C(NCCc1ccccc1Cl)c1ccc2c(c1)nc1n2CCOC1,/,0%,/,/,-3%,/,
Cc1ccc(C2CC(=O)Nc3cc4c(cc32)OCCO4)cc1 (stereo not drawn),/,0.05µM*[quencher],/,/,-17%[53 µM],/,
CCC(=O)Nc1ccc(-c2nnc(SCC(=O)N3CCCCC3)n2C)cc1,0%,1%,-4%,0,-1%,-14%,RGS12 GoLoco inh-2=15%
CCCNC(=O)Cn1sc2nc(C)cc(C)c2c1=O,22%,0%,7.9µM*,21,-2%,/,
Cc1c(C(=O)Nc2nc3ccccc3[nH]2)oc2ccccc12,23%,-52%,13µM*,6,-6%,38%,
CCCCCCCCCCCCCCCC[n+]1ccc(C(N)=O)cc1,4%,-3%,3.2µM*,?,-2%,-17%,RGS12 GoLoco inh-2=?
CC(C)CCCCOC(=O)c1ccccc1C(=O)OCCCCC(C)C,/,-3%[201 µM],/,/,1%[201 µM],/,
O=C(O)c1cc(NCc2cc(O)ccc2O)ccc1O,/,0%,6.3µM*,/,-7%,/,RGS12 GoLoco inh-2=2µM*
CCCc1n(CC(O)COCC2CC=CCC2)c2ccccc2[n+]1C (stereo not drawn),6%,-2%,-1%,1,0%,0%,RGS12 GoLoco inh-2=14µM*
Nc1ccc2nc3c(=O)n(CCc4ccccc4)c(=O)[nH]c3nc2c1,?,-9%,18µM*,?,-6%,/,RGS12 GoLoco inh-2=13µM*
CCCCOCCOCCOC(=O)CCCCC(=O)OCCOCCOCCCC,/,-6%[201 µM],/,/,-3%[201 µM],/,
CN1C(CC(=O)c2ccccc2)CCCC1CC(O)c1ccccc1 (stereo not drawn),0%,0%,22µM*!,/,6%,/,RGS12 GoLoco inh-2=18%
COc1cc2c(cc1OC)CN(C(=O)Nc1ccccc1)CC2,6%,112µM*[quencher],/,1,-10%,-2%,
COc1ccc(C(=O)NCc2ccc3c(c2)cc(C)n3C)cc1OC,22%,-2%,-7%,?,1%,?,
CCOc1ccccc1NC(=O)CN(CCc1ccccc1)S(=O)(=O)c1ccc(C)cc1,/,0.032µM*[quencher],/,/,-12%,/,
